A short description of experiment [1]: qHTS assay to identify small molecule agonists of the peroxisome proliferator-activated receptor delta (PPARd) signaling pathway - cell viability counter screen (AID 743211). Also: nearly all actives have a fitted effect of over 55% in size. Also: potency is read from the fitted curve at half-maximal effect. An outline of the steps:
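HEK293H PPARd-bla, 3000 cells/well; 5 h preincubation 37C/5% CO2; cpd in DMSO, 17 h 37C; B/G FRET substrate 2 h RT; CellTiter-Glo 30 min RT, luminescence.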

Experiment [2] is described as follows: qHTS assay to identify small molecule antagonists of the peroxisome proliferator-activated receptor delta (PPARd) signaling pathway - cell viability counter screen (AID 743213). Also: nearly all actives have a fitted effect of over 50% in size. Also: potency is read from the fitted curve at half-maximal effect. An outline of the steps: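 CellTiter-Glo was added to PPARd-bla HEK293H wells following 17 h compound treatment in the presence of 300 nM L165041. Luminescence was recorded after 30 min at room temperature.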

The nature of experiment [3]: qHTS assay to identify small molecule agonists of the farnesoid-X-receptor (FXR) signaling pathway - cell viability counter screen (AID 743218). Also: nearly all actives have a fitted effect of over 45% in size. Also: potency is read from the fitted curve at half-maximal effect. An outline of the steps:
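Viability counter screen in the same wells: CellTiter-Glo luminescence, 30 min room-temperature incubation, measured after the beta-lactamase read. Cells were GeneBLAzer FXR-UAS-bla HEK 293T, compound-treated 16 h at 37C.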

The nature of experiment [4]: qHTS assay to identify small molecule antagonists of the farnesoid-X-receptor (FXR) signaling pathway - cell viability counter screen (AID 743221; active = well fitted cell-killing curve with a large enough effect in the repeat runs, not every such curve was filed as active; also: nearly all actives have a fitted effect of over 50% in size; also: potency is read from the fitted curve at half-maximal effect). In short, it runs like this:
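Luminescence from CellTiter-Glo measures cytotoxicity in GeneBLAzer FXR-UAS-bla HEK 293T cells. Cells were exposed to compounds with 50 uM chenodeoxycholic acid (final) for 16 h at 37 C, in wells also used for the reporter readout.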

Experiment [5] has as its target Vitamin D3 receptor (Homo sapiens) (UniProt P11473). Put plainly: qHTS assay to identify small molecule agonists of the vitamin D receptor (VDR) signaling pathway (AID 743222; calls by dose curve). An outline of the steps:
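Agonist mode, beta-lactamase reporter: fluorescence from LiveBLAzer B/G FRET substrate (2 h, room temperature) read after 16 h compound treatment at 37 C of VDR-bla cells, which were pre-incubated 4 h after seeding.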

Experiment [6] shares this target. Put plainly: qHTS assay to identify small molecule antagonists of the vitamin D receptor (VDR) signaling pathway (AID 743223; active = well fitted inhibition curve with a large enough effect in the signal ratio in the repeat runs, not every such curve was filed as active; the % refers to the signal ratio). An outline of the steps: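 Antagonist mode uses 1alpha,25-dihydroxyvitamin D3 at 3 nM final as stimulus. VDR-bla cells receive compounds in DMSO, incubate 16 h at 37C, then a beta-lactamase FRET substrate for 2 h at room temperature before fluorescence measurement.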

Experiment [7] concerns the target Bile acid receptor (Homo sapiens) (UniProt Q96RI1). Briefly: qHTS assay to identify small molecule antagonists of the farnesoid-X-receptor (FXR) signaling pathway (AID 743217; active = well fitted inhibition curve with a large enough effect in the signal ratio in the repeat runs, not every such curve was filed as active; the % refers to the signal ratio). In short, it runs like this:
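Antagonist mode: chenodeoxycholic acid at 50 uM final stimulates a UAS-driven beta-lactamase reporter in HEK 293T FXR-bla cells during 16 h, 37C compound exposure. Read-out is FRET substrate fluorescence after 2 h at room temperature.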

For experiment [8] the target is unchanged. Briefly: qHTS assay to identify small molecule agonists of the farnesoid-X-receptor (FXR) signaling pathway (AID 743220; active = well fitted activation curve with a large enough effect in the signal ratio in the repeat runs, not every such curve was filed as active; the % refers to the signal ratio; also: potency is read from the fitted curve at half-maximal effect). An outline of the steps:
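FXR-UAS-bla HEK 293T cells carrying a UAS-driven beta-lactamase reporter were plated for 5 h at 37C/5% CO2, then exposed to DMSO-dissolved Tox21 10K compounds for 16 h at 37C. A LiveBLAzer B/G FRET substrate was loaded for 2 h at room temperature before fluorescence reading.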

Experiment [9] has as its target Peroxisome proliferator-activated receptor delta (Homo sapiens) (UniProt Q03181). Briefly: qHTS assay to identify small molecule antagonists of the peroxisome proliferator-activated receptor delta (PPARd) signaling pathway (AID 743215; active = well fitted inhibition curve with a large enough effect in the signal ratio in the repeat runs, not every such curve was filed as active; the % refers to the signal ratio;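 also: cells stimulated with agonist L165041 at 300 nM final during compound exposure; series mostly up to about 62 µM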). An outline of the steps: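 Agonist L165041 (300 nM final) added with compound to PPARd-bla HEK293H UAS-bla reporter cells; 17 h incubation at 37 C. Read-out: LiveBLAzer FRET substrate, 2 h at room temperature, fluorescence intensity.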

Experiment [10] shares this target. Briefly: qHTS assay to identify small molecule agonists of the peroxisome proliferator-activated receptor delta (PPARd) signaling pathway (AID 743212; calls by dose curve). An outline of the steps:
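Read-out: beta-lactamase FRET fluorescence after 2 h room-temperature incubation with LiveBLAzer B/G substrate. Cells were HEK293H carrying a UAS-bla reporter for PPARd, treated at 37 C with DMSO-dissolved compounds.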

Inconclusive results are not listed. Calls of active or inactive are those of the source. Unless noted, calls follow the shape of the dose curve; as a rule, active = well fitted curve in the direction sought with a large enough effect in the repeat runs; inconclusive = weak or mixed curves; inactive = no such curve, though single readings can be large; an effect the other way counts as inactive or inconclusive.

Peroxisome proliferator-activated receptor delta (Homo sapiens), sequence (Q03181 whole entry, looked up): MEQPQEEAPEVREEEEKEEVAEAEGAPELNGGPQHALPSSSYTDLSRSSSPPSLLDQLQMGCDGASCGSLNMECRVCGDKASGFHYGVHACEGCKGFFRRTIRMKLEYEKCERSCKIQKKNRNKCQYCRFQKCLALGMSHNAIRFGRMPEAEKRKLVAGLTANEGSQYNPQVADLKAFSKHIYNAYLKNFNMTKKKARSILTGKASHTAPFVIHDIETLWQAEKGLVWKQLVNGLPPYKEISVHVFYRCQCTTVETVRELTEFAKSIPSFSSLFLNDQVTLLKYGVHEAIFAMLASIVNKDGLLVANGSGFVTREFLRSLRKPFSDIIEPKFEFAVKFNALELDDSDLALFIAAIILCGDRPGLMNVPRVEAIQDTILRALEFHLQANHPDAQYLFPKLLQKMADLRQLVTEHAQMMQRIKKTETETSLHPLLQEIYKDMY
Bile acid receptor (Homo sapiens), sequence (Q96RI1 whole entry, looked up): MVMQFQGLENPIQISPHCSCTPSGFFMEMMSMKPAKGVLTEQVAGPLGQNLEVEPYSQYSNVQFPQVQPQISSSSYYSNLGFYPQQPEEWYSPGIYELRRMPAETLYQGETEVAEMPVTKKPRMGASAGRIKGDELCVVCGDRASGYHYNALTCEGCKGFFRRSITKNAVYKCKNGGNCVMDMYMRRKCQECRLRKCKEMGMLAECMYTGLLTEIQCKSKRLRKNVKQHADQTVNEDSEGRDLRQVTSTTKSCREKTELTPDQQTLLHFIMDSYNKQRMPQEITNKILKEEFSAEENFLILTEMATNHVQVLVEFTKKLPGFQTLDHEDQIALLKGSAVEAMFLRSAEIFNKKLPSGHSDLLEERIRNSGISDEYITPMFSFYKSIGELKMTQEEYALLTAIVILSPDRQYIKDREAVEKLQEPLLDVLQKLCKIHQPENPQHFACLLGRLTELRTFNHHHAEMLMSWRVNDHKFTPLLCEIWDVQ
Vitamin D3 receptor (Homo sapiens), sequence (P11473 whole entry, looked up): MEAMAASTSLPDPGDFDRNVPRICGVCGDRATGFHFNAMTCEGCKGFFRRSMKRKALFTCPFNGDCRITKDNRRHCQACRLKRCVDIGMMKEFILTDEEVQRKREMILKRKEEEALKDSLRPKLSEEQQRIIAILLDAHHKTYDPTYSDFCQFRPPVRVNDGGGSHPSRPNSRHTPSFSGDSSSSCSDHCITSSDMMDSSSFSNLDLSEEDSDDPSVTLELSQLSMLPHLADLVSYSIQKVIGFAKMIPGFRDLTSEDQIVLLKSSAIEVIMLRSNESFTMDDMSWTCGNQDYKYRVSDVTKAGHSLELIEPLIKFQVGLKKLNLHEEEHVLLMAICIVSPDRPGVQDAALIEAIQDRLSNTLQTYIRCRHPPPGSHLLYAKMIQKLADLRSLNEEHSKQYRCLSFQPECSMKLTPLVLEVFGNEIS

`CCc1cccc(N(C)C(N)=Nc2cccc3ccccc23)c1`: the Potency entry in experiment [1], in experiment [2], in experiment [3] and in experiment [4] was “inactive” in each case. The result in experiment [5] and in experiment [6] was inactive.
In the case of `CN(C)C(=O)Nc1ccc(Oc2ccc(Cl)cc2)cc1`, the Potency entry in [1], in experiment [2], in [3] and in [4] was “inactive” throughout. In addition, the outcome in [5] and in [6] was inactive.
Regarding `CN1CCN(CCCN2c3ccccc3Sc3ccc(S(=O)(=O)N(C)C)cc32)CC1`, the figures for the Potency in experiment [1], in experiment [2] and in experiment [3] were 26.6 µM (active), 26.6 µM (active) and 29.8 µM (active), respectively.
Turning to `Cn1c(=O)c2c(ncn2CC(=O)O)n(C)c1=O`, the Potency entry in experiment [1], in [2], in [3] and in experiment [4] was “inactive” throughout. Further, the outcome in experiment [6] was inactive.
Turning to `COCCOC`, the Potency result in experiment [1], in [2], in [7], in [3], in [8] and in experiment [4] was “inactive” in each case. For the same compound, in [6], the call was inactive.
With `COC(=O)c1cc(Cl)ccc1NS(=O)(=O)C(F)(F)F`, the Potency result in experiment [1], in [2], in experiment [7], in [3], in [8] and in experiment [4] was “inactive” each time.
`O=C(N/N=C/c1ccc([N+](=O)[O-])o1)c1ccc(O)cc1`: the Potency result in experiment [1], in experiment [2], in [3] and in [4] was “inactive” throughout.
For the compound `CCCOc1ccc(S(=O)(=O)N2CCN(CC)CC2)cc1-c1nc2c(CC)n(Cc3ccccn3)nc2c(=O)[nH]1`, the Potency entry in [1], in experiment [2], in experiment [7], in [3], in experiment [8] and in [4] was “inactive” throughout. Besides, the result in experiment [5] was inactive.
Take `C/C=C(\C)C(=O)OCCC(C)CCC=C(C)C` (centres undefined): the Potency result in [1], in experiment [2], in experiment [7], in experiment [3], in experiment [8] and in experiment [4] was “inactive” throughout. Further, the compound was classed as inactive in [5] and in [6].
Take `Nc1ccc(S(=O)(=O)O)cc1`: the Potency result in experiment [1], in [2], in experiment [7], in experiment [3], in experiment [8] and in experiment [4] was “inactive” throughout. For the same compound, the result in experiment [6] was inactive.
In the case of `Cc1nccn1-c1ccc(Sc2cccc(C3(C(N)=O)CCOCC3)c2)cc1`, the Potency result in experiment [1], in experiment [2], in experiment [9], in experiment [8] and in experiment [4] was “inactive” in each case.
Regarding `CCC(C(=O)OCCOCCN(CC)CC)c1ccccc1` (centres undefined), the Potency result in experiment [1], in [2], in [7], in experiment [3], in experiment [8] and in experiment [4] was “inactive” in each case. Further, the call in experiment [6] was inactive.
For the compound `O=C(O)c1cccnc1C(=O)O`, the Potency result in experiment [1], in [2], in [3] and in [4] was “inactive” in each case.
In the case of `CNC(=O)N(c1ccccc1)c1ccccc1`, the Potency result in experiment [1], in experiment [2], in experiment [3] and in experiment [4] was “inactive” each time.
In the case of `Cc1cc(S(=O)(=O)O)ccc1N=Nc1c(O)ccc2ccccc12`, the Potency result in [1], in experiment [2], in [7], in experiment [3], in [8] and in [4] was “inactive” throughout. In addition, the compound was classed as inactive in [6].
With `CCOC(=O)c1ccccc1C`, the Potency entry in experiment [1], in experiment [2], in experiment [7] and in [8] was “inactive” each time.
Take `C[N+]1(C)CCC(=C(c2ccccc2)c2ccccc2)CC1`: the Potency entry in experiment [1], in experiment [2], in experiment [7], in [3], in [8] and in experiment [4] was “inactive” each time. Besides, the outcome in [6] was inactive.
As for `CCOC(=O)N1CCC(n2c(=O)[nH]c3cc(Cl)ccc32)CC1`, the Potency result in [1], in [2], in experiment [3] and in [4] was “inactive” each time. For the same compound, the outcome in [6] was inactive.
`Cc1cc(OI)c(C(C)C)cc1-c1cc(C(C)C)c(OI)cc1C`: the Potency result in [1], in experiment [2], in [7], in experiment [3] and in experiment [4] was “inactive” in each case.
Turning to `COC(=O)c1cc(S(N)(=O)=O)ccc1OC`, the Potency entry in [1], in [2], in experiment [7], in [3], in [8] and in experiment [4] was “inactive” each time. The outcome in experiment [5] and in experiment [6] was inactive.
On to `CC1=C(/C=C/C(C)=C\C=C\C(C)=C\C(=O)O)C(C)(C)CCC1`, for which the Potency result in experiment [1], in experiment [2], in experiment [3] and in [4] was “inactive” throughout. The result in experiment [6] was inactive.
As for `COc1ccccc1N=Nc1c(S(=O)(=O)O)cc2cc(S(=O)(=O)O)cc(NC(C)=O)c2c1O`, the Potency entry in [1], in [2], in [3] and in experiment [4] was “inactive” each time. The compound was called inactive in experiment [6].
With `NC(=O)Cn1c(=O)cc(CCN2CCN(c3nccc4sccc34)CC2)c2ccc(F)cc21`, the Potency result in experiment [1], in experiment [2], in experiment [9], in experiment [3], in experiment [8] and in [4] was “inactive” in each case. The compound was classed as inactive in experiment [6].
For `CC[C@@H]([C@H](C)O)n1ncn(-c2ccc(N3CCN(c4ccc(OC[C@@H]5CO[C@@](Cn6cncn6)(c6ccc(F)cc6F)C5)cc4)CC3)cc2)c1=O`, the Potency is 29.8 µM (active) in experiment [1], 23.7 µM (active) in [2], 29.8 µM (active) in experiment [3] and 29.8 µM (active) in [4]. The compound was classed as inactive in experiment [5] and in experiment [6].
With `N#C[C@@H]1C[C@@H]2C[C@@H]2N1C(=O)[C@@H](N)C12CC3CC(CC(O)(C3)C1)C2`, the Potency result in [1], in experiment [7], in [3], in [8] and in experiment [4] was “inactive” throughout. In experiment [5], the call was inactive.
For the compound `CSc1ccc(Oc2ccc(S(N)(=O)=O)cc2CN(C)C)cc1C`, the Potency entry in [2] and in experiment [8] was “inactive” throughout. In experiment [5], the result was inactive.
For `CCOC(=N)CC(=O)OCC`, the Potency entry in experiment [10], in experiment [2], in experiment [9], in experiment [3] and in experiment [4] was “inactive” throughout.
On to `CC(C)(C)CC(C)(C)c1ccc(OCCO)cc1`, for which the Potency entry in experiment [8] is “inactive”. In addition, the compound was called inactive in [6].
Take `COCCOC(=O)C1=C(C)NC(C)=C(C(=O)OC/C=C/c2ccccc2)C1c1cccc([N+](=O)[O-])c1` (centres undefined): the Potency result in [2], in experiment [9], in experiment [3] and in [4] was “inactive” each time. Further, the Potency in experiment [8] is 9.44 µM (active). The result in experiment [6] was inactive.
Turning to `CCc1nn(CCCN2CCN(c3cccc(Cl)c3)CC2)c(=O)n1CCOc1ccccc1`, the Potency entry in experiment [2], in experiment [9], in experiment [3] and in experiment [4] was “inactive” throughout.

The values are drawn from PubChem BioAssay (Tox21).
